# Several values for one entry are separate records, joined by “and”; a condition that tells them apart may be missing. Equal entries are not always repeated. Among all 16,000 compounds or so, about 120 (0.75%) were called active. Inconclusive results (about 4%) are left out. Calls follow the shape of the dose curve; as a rule, active = well fitted inhibition curve with a large enough effect; inconclusive = small, poorly fitted or top-dose-only effect; inactive = no such curve, though single readings can be large or run the other way. Only a selection was taken, and actives are over-represented in it overall. More than one record can exist for a structure, and the calls need not agree.
# Target: Rap guanine nucleotide exchange factor 3 (Homo sapiens) (UniProt O95398)
# Sequence (O95398 whole entry, looked up): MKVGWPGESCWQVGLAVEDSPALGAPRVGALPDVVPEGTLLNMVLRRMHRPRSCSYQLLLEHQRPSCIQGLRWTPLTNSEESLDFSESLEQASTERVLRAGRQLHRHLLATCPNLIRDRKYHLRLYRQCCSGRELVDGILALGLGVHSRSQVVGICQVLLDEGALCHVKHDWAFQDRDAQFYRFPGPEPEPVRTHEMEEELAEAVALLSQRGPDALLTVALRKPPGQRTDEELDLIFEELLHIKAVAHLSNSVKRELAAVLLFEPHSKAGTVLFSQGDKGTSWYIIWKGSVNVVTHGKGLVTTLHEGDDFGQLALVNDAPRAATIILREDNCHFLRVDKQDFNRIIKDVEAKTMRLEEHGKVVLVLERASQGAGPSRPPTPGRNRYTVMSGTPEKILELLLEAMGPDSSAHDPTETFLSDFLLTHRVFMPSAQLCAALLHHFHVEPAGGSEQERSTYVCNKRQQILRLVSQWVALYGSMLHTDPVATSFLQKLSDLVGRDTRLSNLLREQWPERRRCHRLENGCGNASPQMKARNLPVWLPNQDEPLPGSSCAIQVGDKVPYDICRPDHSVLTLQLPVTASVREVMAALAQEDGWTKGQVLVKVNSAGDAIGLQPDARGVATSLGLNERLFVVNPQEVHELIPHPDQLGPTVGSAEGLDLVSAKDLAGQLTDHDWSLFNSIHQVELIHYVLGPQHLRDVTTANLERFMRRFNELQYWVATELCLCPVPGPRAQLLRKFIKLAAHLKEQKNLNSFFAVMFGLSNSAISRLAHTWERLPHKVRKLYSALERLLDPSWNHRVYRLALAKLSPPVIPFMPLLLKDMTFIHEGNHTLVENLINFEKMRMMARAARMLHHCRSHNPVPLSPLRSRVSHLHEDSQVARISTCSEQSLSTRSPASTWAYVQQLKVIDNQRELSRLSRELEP
# Experiment: Validation qHTS for antagonist of cAMP-regulated guanine nucleotide exchange factor 3 (EPAC1); also: nearly all actives have a fitted effect of over 75% in size;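 as to activity change, negative = inhibition: plate controls were DMSO for no effect and ATA control for full effect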
# Settings: EPAC1 Rap1B-BODIPY-GDP exchange, fluorescence; series mostly up to 150 µM; activity change, negative = inhibition: at the top concentration
# In short: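 EPAC1 (100 nM) mixed with 250 nM RAP1B-BODIPY-GDP and 50 uM GDP; compounds in concentration series, 5 min at room temperature. Fluorescence (ex 480/em 540 nm) read every 5 min for 30 min; normalized to ATA control and DMSO.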
# Potency is read from the fitted curve at half-maximal effect.
Compound,"activity change, negative = inhibition",Potency
Nc1nc2c(nc(Br)n2[C@@H]2O[C@H]3COP(=O)(O)O[C@H]3[C@@H]2O)c(=O)[nH]1,-21.7% (inactive),–
Nc1ccc(/C=C/c2ccc(N)cc2S(=O)(=O)O)c(S(=O)(=O)O)c1,-25.9% (inactive),–
CCCCC(CC)COC(=O)CC(C(=O)OCC(CC)CCCC)S(=O)(=O)O (centres undefined),–,56.2 µM (active) and 25.1 µM (active)
O=C(O)c1cc(O)c2c(c1)[C@H]([C@H]1c3cc(C(=O)O)cc(O)c3C(=O)c3c(O[C@@H]4O[C@H](CO)[C@@H](O)[C@H](O)[C@H]4O)cccc31)c1cccc(O[C@@H]3O[C@H](CO)[C@@H](O)[C@H](O)[C@H]3O)c1C2=O,–,100 µM (active)
CCCCCCCCN1[C@@H](CC(=O)O)c2cc(C(F)(F)F)ccc2S1(=O)=O,9.17% (inactive),–
COc1ccc(N2C(=O)[C@@H]3C[C@H]2CN3Cc2cccn2-c2ccc(Cl)cn2)c(C)c1,12.9% (inactive),–
COc1cc(O)c2c(=O)c(O)c(-c3ccc(O)c(O)c3)oc2c1,-14.1% (inactive),–
Cc1ccc(-c2ccnc(-n3ncc(C(=O)NCCN4CCOCC4)c3C3CC3)n2)o1,0.535% (inactive),–
O=C(Oc1cc(OC(=O)c2ccccc2)c2c(c1)OC(c1ccc(OC(=O)c3ccccc3)c(OC(=O)c3ccccc3)c1)[C@@H](OC(=O)c1ccccc1)C2)c1ccccc1 (some centres undefined),5.96% (inactive),–
CN(C)c1ccc(/C=C2/C(=O)Nc3ccccc32)cc1,-18.9% (inactive),–
Cn1c(=O)c(-c2ccccc2)nc2cnc(Nc3ccccc3)nc21,19.1% (inactive),–
CC1CN(CC(=O)NCCc2ccncc2)Cc2ccccc2O1 (centres undefined),13.3% (inactive),–
O=C1C=CC2=C3c4cc(O)c(O)cc4C[C@@]3(O)COC2=C1,-19.9% (inactive),–
COc1cccc(Cn2c(=O)c(-c3cc(F)cc(F)c3)nc3cncnc32)c1,0.958% (inactive),–
COc1cc(CN2CCOc3ccc(CN4CCC(O)(c5cccnc5)CC4)cc3C2)cc(OC)c1,–,inactive
COc1ccc(-c2nc3cnc(N(C)C)nc3n(C)c2=O)cc1,17% (inactive),–
O=C(c1cnsn1)N1CCOc2ccc(CN3CCOCC3)cc2C1,8.76% (inactive),–
CC(=O)Oc1c2c(c3c(c1CC=C(C)C)O[C@@]14C(=CC5CC1C(C)(C)OC4(C/C=C(\C)C(=O)O)C5=O)C3=O)OC(C)(CCC=C(C)C)C=C2 (some centres undefined),–,89.1 µM (active)
COc1ccc(-n2c(CNC(=O)c3ccccc3C(F)(F)F)nnc2SC)cc1,4.49% (inactive),–

Compound,"activity change, negative = inhibition",Potency
COC(=O)c1ccc(CN2CCOc3ccc(C(O)c4cccnc4)cc3C2)cc1 (centres undefined),8.76% (inactive),–
COC(=O)/C(C)=C/CC12OC(C)(C)C3CC(C=C4C(=O)c5cc6c(c(CCC(C)(C)Cl)c5OC431)OC1(C)CCC(=C(C)C)C6C1)C2=O (centres undefined),5.06% (inactive),–
Cc1c(C(=O)N(C)CC2CCCN(C)C2)cnn1-c1nccc(-c2ccco2)n1 (centres undefined),10.4% (inactive),–
CCCCCCC[n+]1ccc(C)c2ccccc21,11.7% (inactive),–
CCCCCCCC/C=C\C/C=C\C/C=C\CCCC(=O)O,9.96% [at 15.3 µM] (inactive),–
COc1cc(C(=O)NS(=O)(=O)c2ccccc2C)ccc1Cc1cn(C)c2ccc(NC(=O)OC3CCCC3)cc12,–,89.1 µM (active)
C=C1[C@@H](O)[C@H](CC(C)C)N(Cc2ccccc2Br)S1(=O)=O,–,89.1 µM (active)
COc1ccc(C(=O)NCC2Cc3cc(C)cc(-c4cc(C(C)=O)ccc4F)c3O2)c(OC)c1OC (centres undefined),11.9% (inactive),–
c1cncc(CNc2nc(-c3ccc4c(c3)OCO4)nc3ccccc23)c1,-1.58% (inactive),–
COc1c2ccccc2nc2occc12,7.29% (inactive),–
COc1ccc2c(c1OC)C(=O)O[C@H]2C1c2c(cc3c(c2OC)OCO3)CCN1C (some centres undefined),–,inactive
CN(C)c1ccc(/C=C/C=C/c2ccnc3ccccc23)cc1,24.3% (inactive),–
NC(Cc1ccc(O)c(O)c1)C(=O)O (centres undefined),–,50.1 µM (active)
COc1ccc2c(c1)[C@@]1(C)CCC[C@](C)(CO)C1CC2 (some centres undefined),-3.59% (inactive),–
O=C(O)/C=C/c1ccc(O)c(O)c1,–,inactive
COc1cc2c(cc1OC)C1C(=O)c3ccc4c(c3OC1CO2)C=CC(C)(C)O4 (centres undefined),-27.3% (inactive),–
Oc1ccc(Cl)cc1Sc1cc(Cl)ccc1O,-15.1% (inactive),–
CC(NNC(=O)c1ccccc1)c1ccccc1 (centres undefined),13.5% (inactive),–
CC1(COc2ccc(CC3SC(=O)NC3=O)cc2)CCCCC1 (centres undefined),12.3% [at 15.3 µM] (inactive),35.5 µM (active)
